Sampled rows, rich in hits. Any-hit rate of the full collection: about 7.4%.
NPC1 prom act – activates the NPC1 promoter | Huh7 NPC1 promoter luciferase reporter, 24 h | Potency, µM (top dose mostly 9.22 µM), usual class: activators | 320,000 compounds, 2.4% hits | AID 485313; note: nearly all actives have a fitted effect of over 60% in size
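Huh7 cells stably carrying NPC1 promoter–luciferase, plated in Opti-MEM with 10% FBS for 2 h, were exposed to compound in DMSO for 24 h at 37 °C; luciferase reagent was added for 10 min and luminescence read.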
Rab9 prom act – activates the Rab9 promoter. 320,000 compounds, 2.8% hits. Huh7 Rab9 promoter-luciferase reporter, luminescence, 24 h. Potency, µM (series often up to 9.22 µM), actives largely listed as activators. AID 485297; note: nearly all actives have a fitted effect of over 60% in size
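Rab9 promoter-driven luciferase in stably transfected Huh7 cells; 1500 cells/well rested 2 h, exposed to compound in DMSO for 24 h at 37 °C, 5% CO2. Luminescence read 10 min after adding luciferase reagent at ambient temperature.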
FLuc counter – counter-screen for miR-21 project: firefly luciferase inhibitors or activators; P08659; purified FLuc, Km substrates, luminescence inhibition; Potency, µM (highest dose often 57.5 µM), most hits filed as inhibitors; 360,000 compounds, 6.9% hits; note: nearly all actives have a fitted effect of over 55% in size
Target sequence (P08659 whole entry, looked up): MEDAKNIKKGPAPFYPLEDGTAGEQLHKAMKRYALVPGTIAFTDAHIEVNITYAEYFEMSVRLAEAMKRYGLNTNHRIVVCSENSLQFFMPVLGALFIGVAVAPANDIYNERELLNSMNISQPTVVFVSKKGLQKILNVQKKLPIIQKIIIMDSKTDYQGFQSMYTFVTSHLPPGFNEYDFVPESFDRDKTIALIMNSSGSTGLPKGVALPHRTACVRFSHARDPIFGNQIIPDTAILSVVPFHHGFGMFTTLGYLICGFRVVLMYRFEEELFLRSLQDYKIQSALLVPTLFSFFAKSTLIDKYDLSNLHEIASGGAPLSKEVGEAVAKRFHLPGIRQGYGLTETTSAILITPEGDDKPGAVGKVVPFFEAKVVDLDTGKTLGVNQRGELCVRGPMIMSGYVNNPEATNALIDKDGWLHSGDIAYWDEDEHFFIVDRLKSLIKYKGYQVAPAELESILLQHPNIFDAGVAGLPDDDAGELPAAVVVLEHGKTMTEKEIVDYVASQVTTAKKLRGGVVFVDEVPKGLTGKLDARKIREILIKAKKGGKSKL
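Purified P. pyralis luciferase, 10 nM final, with Km-level 10 uM D-luciferin and 10 uM ATP in 50 mM Tris acetate pH 7.5, 10 mM Mg acetate, 0.01% Tween-20, 0.05% BSA; 6-point qHTS titration about 60 µM downward; luminescence read.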
ELG1 genotoxic – inducers of genotoxicity in HEK293T ELG1-luciferase cells. 330,000 compounds, 1.3% hits. AID 504466. HEK293T ELG1-luciferase reporter, luminescence, 16 h. Potency, µM (series often up to 46 µM), most hits filed as activators; note: nearly all actives have a fitted effect of over 60% in size
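Quantitative HTS format in 1536-well plates. HEK293T ELG1-luciferase reporter cells receive test compound and are incubated 16 hr at 37 °C, 5% CO2; ONE-Glo added, 30 min room temperature, then luminescence read.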
Luc counter – Kinase-Glo luciferase inhibition (counter-screen) | Q27757 | Kinase-Glo luciferase, ATP luminescence, 8 min | Potency, µM (top dose mostly 38.3 µM), actives largely listed as inhibitors | 200,000 compounds, 0.28% hits | AID 1379; note: nearly all actives have a fitted effect of over 60% in size
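Substrate mix (final 50 mM imidazole pH 7.2, 50 mM KCl, 7 mM MgCl2, 10 uM ATP, 0.01% Tween 20, 0.05% BSA) plus pin-tool compound, then Kinase-Glo detection mix; 8 min ambient, luminescence read.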
SMN2 splice up – SMN2 splice variant enhancement; HEK293 SMN2-luciferase splicing reporter, luminescence, 30-36 h; Potency, µM (titrated, usually from 46.1 µM), hits mostly activators; 210,000 compounds, 2.8% hits; AID 1458; note: nearly all actives have a fitted effect of over 55% in size
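HEK293 cells carry an SMN2 minigene-luciferase reporter in which exon 7 inclusion puts luciferase in frame. Cells were seeded at 2000 cells/well, attached for 10-12 hours, then exposed to compounds for 30-36 hours at 37C before ONE-Glo luminescence.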
A number is an active result; – = inactive; ? = inconclusive; · = no result given; [ ] = dose if it differs, or a comment. Calls come from the whole dose curve; as a rule, active = well fitted curve in the direction sought with a large enough effect; inconclusive = small, poorly fitted or top-dose-only effect, or another doubt; inactive = no such curve, though single readings can be large; an effect the other way counts as inactive or inconclusive.

SMILES | NPC1 prom act | Rab9 prom act | FLuc counter | ELG1 genotoxic | Luc counter | SMN2 splice up
NC(=O)c1c(NC(=O)C2CCCO2)sc2c1CCCCC2 (configuration not stated) | – | ? | 17µM | ? | – | ?
CCOc1ccc(-c2nnc(N)o2)cc1 | – | – | ? | – | – | –
COc1ccc(C(=O)c2oc3ccccc3c2N)cc1 | 3.5µM | ? | 11µM | 9.2µM | – | 13µM
CCOc1ccc(/C=C/C(=O)c2ccccc2)cc1 | 1.1µM | 0.79µM | 0.15µM | ? | · | ·
O=C(COc1ccc2ccccc2c1)Nc1cccc(C(=O)Nc2ccccc2C(=O)O)c1 | – | – | 24µM | – | – | –[1.84 µM]
O=C(Nc1cccc(O)c1)c1cc(-c2ccccc2F)no1 | · | · | – | · | · | ·
CCn1c(COc2ccccc2OC)nc2ccccc21 | – | – | 16.9µM | – | · | ·
Clc1ccc(N/N=C/c2ccncc2)cc1Cl | ? | ? | ? | ? | – | 13µM
CCOC(=O)c1ccc(COC(=O)c2nonc2N)cc1 | – | – | 15µM | – | – | –
COc1ccccc1-c1c(C)nn2c(N)c(-c3ccccc3)cnc12 | – | – | 19µM | – | · | ·
COc1ccc(-c2nc(CCl)cs2)cc1OC | – | – | ? | – | – | –
CC1CCCC(C)N1/N=C/c1ccc(C(=O)O)cc1 (configuration not stated) | – | – | – | – | · | ·
Cc1ccc(CN2CCN(Cc3cnc(N4CCOCC4)s3)CC2CCO)cc1 (configuration not stated) | – | – | – | – | – | –
Cc1ccc(/C=N/NC(=O)c2cccc(NC(=O)c3ccccc3Cl)c2)o1 | – | – | 16.9µM | – | · | ·
O=C(Nc1ccccc1C(=O)NCc1ccco1)Nc1cccc2ccccc12 | – | – | – | – | – | –
COc1ccc(-n2c(C)cc(/C=C3/SC(=O)N(CC(=O)N4CCOCC4)C3=O)c2C)cc1 | – | – | 1.7µM | – | – | –
O=C(NC(=S)NNC(=O)c1ccccc1O)c1ccc(F)cc1 | – | – | 27µM | – | · | ·
C#CCOCCOCCOCCNc1nc(N2CCN(C(=O)Cn3cc(CC(C)O)nn3)CC2)nc(N2CCN(C(=O)[C@H](C)n3cc(CCCN=C(N)N)nn3)CC2)n1 (some centres not stated) | – | – | – | – | – | –
CC(C)c1ccc(C(=O)NN2C(=O)C3CCCCC3C2=O)cc1 (configuration not stated) | 3.5µM | 3.2µM | 2.1µM | ? | – | 11µM
Cc1cc(C(=O)COc2ccccc2C(N)=O)c(C)n1CC1CCCO1 (configuration not stated) | – | – | ? | – | – | –
CCC(C)/C(C)=N/NC(=O)CSc1nc2ccccc2[nH]1 (configuration not stated) | – | – | – | – | – | –
CS(=O)(=O)N1CCCc2cc(C(=O)Nc3cccc(C(F)(F)F)c3)ccc21 | · | · | – | · | · | –
O=C(C(c1ccccc1)c1ccccc1)N1CC[C@@]2(O)CCCC[C@H]2C1 | – | – | – | – | · | ·
CCn1nc(C(=O)OCC(=O)c2c[nH]c3ccccc23)c2ccccc2c1=O | – | – | 24µM | – | – | –
Cc1cccc(N2CC(=O)N(c3cccc(C)c3)CC2=O)c1 | – | – | – | – | – | –
SMILES | NPC1 prom act | Rab9 prom act | FLuc counter | ELG1 genotoxic | Luc counter | SMN2 splice up
O=C(CCC1N=C2c3ccccc3N=C(SCc3ccc(F)cc3)N2C1=O)N1CCN(c2ccccc2)CC1 (configuration not stated) | · | · | – | · | · | –
CSc1ncccc1C(=O)Nc1cc(C)ccn1 | – | – | – | – | · | ·
Cc1cc(C)n2nc(SCC(=O)Nc3ccc(F)c(F)c3F)nc2n1 | – | – | – | – | · | ·
O=C(CSc1ccccn1)Nc1ccc2ccccc2c1 | 3.55µM | 2.82µM | 4.78µM | ? | – | ·
Cc1cc(C(=O)Nc2ccc(Cl)cc2)c(C)n1-c1ccccc1 | – | – | 0.048µM | ? | · | ·
COc1ccc2cc(C3=CCCCC3)ncc2c1 | 2µM | ? | 0.85µM | ? | · | ·
CC1CN(C(=O)c2ccc(COc3ccc4ccccc4c3)o2)CC(C)O1 (configuration not stated) | – | ? | 17µM | – | – | ·
COc1ccccc1NC(=O)c1ccc2c(Cl)c3c(nc2c1)CCCC3 | · | · | 7.6µM | · | · | –
CC1(C)CC2C1CCC1(C)OC2(C)CCC1O (configuration not stated) | · | · | · | · | – | –
Cc1ccc(-n2ncc3c(NNC(=O)c4ccco4)ncnc32)cc1Cl | – | – | 8.5µM | ? | · | ·
O=C(NCc1ccccn1)Nc1cc(Cl)cc(Cl)c1 | – | – | – | – | · | ·
CCOC(=O)Cc1csc(NC(=O)Nc2ccc(OC(F)(F)F)cc2)n1 | – | – | 2.39µM | – | · | ·
O=C(N/N=C/c1ccccn1)c1ccc(N/N=C/c2ccccn2)cc1 | – | 2.2µM | 2.4µM | – | – | 14µM
O=C(N/N=C/C1CC=CCC1)c1ccccc1O (configuration not stated) | – | – | 15µM | – | – | –
CN1CCN(c2ccc(-c3cccc(NC(=O)COc4ccc(Cl)cc4Cl)c3)nn2)CC1 | ? | ? | 0.48µM | 0.65µM | · | ·
Cc1cc(=O)n2[nH]c(-c3ccc(C(C)(C)C)cc3)cc2n1 | – | – | 10.7µM | – | – | –
COc1cc(OC)cc(C(=O)Nc2ccc3nc4n(c(=O)c3c2)CCCCC4)c1 | 3.2µM | 3.5µM | 12µM | ? | · | 18µM
O=C(CSc1ncccn1)c1ccccc1Br | – | – | ? | – | – | 12.6µM
CCN(CC)C(=O)CSC(=Nc1ccccc1F)NC#N | ? | 4µM | – | ? | – | 14µM
O=C(c1cc(C(F)(F)F)cc(C(F)(F)F)c1)N1CCC2(CC1)CN(c1ccccc1)C2 | · | · | · | · | – | –
Cc1[nH]c2ccccc2c1/C=C(\C#N)C(=O)NC(C)c1ccccc1 (configuration not stated) | – | – | – | – | – | –
CC(=O)c1cccc(OCc2cc(C(=O)N3CC4C[C@@H]5CC3C[C@H](C4)C5)no2)c1 | – | – | ? | – | · | ·
Cc1ccc(NC(c2ccc(Cl)cc2)c2nnc(-c3cccc(F)c3)o2)cc1C (configuration not stated) | · | · | – | · | · | –
CCC(CO)Nc1ncnc2c1cnn2-c1ccc(Cl)cc1 (configuration not stated) | 0.45µM | 0.32µM | 1.7µM | ? | – | ?
COc1ccccc1-c1ncnn1-c1sc2c(c1C#N)CCCCC2 | · | · | 1.51µM | · | · | –
SMILES | NPC1 prom act | Rab9 prom act | FLuc counter | ELG1 genotoxic | Luc counter | SMN2 splice up
Cn1c(-c2ccccc2)n[nH]c1=S | – | – | – | – | · | ·
Cc1ccc(-c2nc3ccccc3[nH]2)cc1NC(=O)COc1ccccc1[N+](=O)[O-] | · | · | – | · | · | –
CCOC(=O)c1cnc2c(N=Nc3ccccc3)c(N)nn2c1N | 1.1µM | 1.1µM | 0.95µM | ? | – | 16µM
COC(=O)c1cc(-c2ccc(OC)cc2)n[nH]1 | ? | ? | 26.9µM | ? | – | ?
O=C(NN=C(Cc1ccccc1)Cc1ccccc1)c1ccc(F)cc1 | – | – | 19µM | – | – | –
CCn1c(/C=C/c2ccccc2)nc2ccccc2c1=O | – | – | – | – | – | ·
O=[N+]([O-])c1ccc(-c2nc(Nc3cccc(O)c3)c3ccccc3n2)cc1 | – | –[1.84 µM] | – | – | · | ·
CCNC(=O)c1ccccc1-c1nc(-c2ccccc2OC)no1 | – | – | ? | – | · | ·
CC1=C(C(=O)OCCBr)C(c2cccc3ccccc23)NC(=O)N1 (configuration not stated) | – | – | – | – | · | ·
CCc1ccccc1N1CC(c2nc3ccccc3n2CC(C)C)CC1=O (configuration not stated) | · | · | – | · | · | –
